This note sets out measurements from the supplement of paper PMC10933113.

Where a name gives a salt, the structure may show the parent alone. ± gives the uncertainty stated by the source.

This experiment concerns THP-1. The experiment in a line: CD86 surface expression induction over DMSO control (% over DMSO); higher = stronger dendritic cell activation. The note with it: exposure time: 24 h. As for the experimental part:
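hCLAT-like CD54 and CD86 surface expression on THP1 cells after 24 h exposure at a single concentration (highest non-cytotoxic concentration, or 100-200 µM if not cytotoxic). Flow cytometry (iQue) was run on 5,000 live cells.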
As for `O=C(Nc1ccccc1)c1cc(Cl)ccc1O` [5-Chlorosalicylanilide] (10 µM), the “CD86 surface expression induction” value is -11.7 ± 12.
As for `CCCOc1ccc2[nH]c(NC(=O)OC)nc2c1` [Oxibendazole] (100 µM), the “CD86 surface expression induction” value was -3.54 ± 40.
As to `CCCCC1C(=O)N(c2ccccc2)N(c2ccc(O)cc2)C1=O` (stereo not given) [Oxyphenbutazone] (10 µM), the “CD86 surface expression induction” value is 24.6 ± 15.
Then `O=C1c2cccc(O)c2C(=O)c2c(O)cc(CO)cc21` [Aloe-emodin] (100 µM), with 4.61 ± 9.4.
In the case of `C#CCN(C)CCCOc1ccc(Cl)cc1Cl` [Clorgyline hydrochloride] (100 µM), the “CD86 surface expression induction” value was -4.71 ± 3.7.
To `Clc1nc(C(Cl)(Cl)Cl)c(Cl)c(Cl)c1Cl` [2,3,4,5-Tetrachloro-6-(trichloromethyl)pyridine] (10 µM) belongs -11.6 ± 6.2; to `NC(=O)N/N=C/c1ccc([N+](=O)[O-])o1` [Nitrofurazone] (200 µM), 5.94 ± 3.7.
As to `CCCCCCCCCCCCO` [1-Dodecanol] (100 µM), the “CD86 surface expression induction” value is 21.8 ± 27.
Take `COc1cccc2c1C(=O)c1c(O)c3c(c(O)c1C2=O)C[C@@](O)(C(=O)CO)C[C@@H]3O[C@H]1C[C@H](N)[C@H](O)[C@H](C)O1` [Doxorubicin*] (10 µM): the “CD86 surface expression induction” value was 218 ± 96.
As for `CC(C)=CCC1C(=O)N(c2ccccc2)N(c2ccccc2)C1=O` [Feprazone] (200 µM), the “CD86 surface expression induction” value came out at 71.8 ± 44.
Then `CCCCCCCCCCCCN(CCO)CCO` [Lauryldiethanolamine] (10 µM), with -16.1 ± 0.72.
Then `CC(C)(C)OC(=O)c1ccc(O)cc1` [tert-Butyl 4-hydroxybenzoate] (100 µM), with -2.42 ± 14; and `CC1=C(/C=C/C(C)=C\C=C\C(C)=C\C(=O)O)C(C)(C)CCC1` [9-cis Retinoic acid] (100 µM), with 5.14 ± 16; and `O=C(/C=C/C=C/c1ccc2c(c1)OCO2)N1CCCCC1` [Piperine] (100 µM), with -4.64 ± 6.3.
Take `Cn1sccc1=O` [2-Methyl-4-isothiazolin-3-one hydrochloride] (10 µM): the “CD86 surface expression induction” value was -16.2 ± 4.7.
Turning to `COc1ccc2cc(CCC(C)=O)ccc2c1` [Nabumetone] (100 µM), the “CD86 surface expression induction” value is -3.23 ± 4.6.
For `Oc1ccc2cc(SSc3ccc4cc(O)ccc4c3)ccc2c1` [6-Hydroxy-2-naphthyl disulfide] (100 µM), the “CD86 surface expression induction” value came to 67.2 ± 57.
Take `COc1ccc(-c2cc(=S)ss2)cc1` [Anethole trithione] (100 µM): the “CD86 surface expression induction” value was -4.63 ± 2.6.
To `Cc1cccc(N(C)C(=S)Oc2ccc3c(c2)C2CCC3C2)c1` (stereo not given) [Tolciclate] (100 µM) belongs -1.12 ± 6; to `O=C(O)Cc1cc(I)c(Oc2cc(I)c(O)c(I)c2)c(I)c1` [Tetrac] (100 µM), 12.3 ± 2; to `Oc1ccc2ccccc2c1N=Nc1ccccc1` [C.I. Solvent Yellow 14] (200 µM), 3.18 ± 3.5.
In the case of `c1ccc(SCCSc2ccccc2)cc1` [1,2-Bis(phenylthio)ethane] (100 µM), the “CD86 surface expression induction” value was -2.45 ± 2.3.
To `CC(C)C[C@H](NC(=O)[C@H](Cc1ccccc1)NC(=O)c1cnccn1)B(O)O` [Bortezomib] (10 µM) belongs 107 ± 8.1.
For the molecule `O=C1c2cccc(O)c2C(=O)c2c(O)cccc21` [Danthron] (100 µM), the “CD86 surface expression induction” value was 6.93 ± 0.81.
For `COC(=O)Nc1nc2cc(Sc3ccccc3)ccc2[nH]1` [Fenbendazole] (100 µM), the “CD86 surface expression induction” value was -18.1 ± 26.
`CC(O)C#CC(C)O` (stereo not given) [Hex-3-yne-2,5-diol] (10 µM): the “CD86 surface expression induction” value is 0.05 ± 2.9.
As for `NC(=S)NC(N)=S` [2,4-Dithiobiuret] (200 µM), the “CD86 surface expression induction” value came to 26.6 ± 0.3.
On to `Clc1ccc(C(Cn2ccnc2)OCc2ccc(Sc3ccccc3)cc2)c(Cl)c1` (stereo not given) [Fenticonazole nitrate] (100 µM), for which the “CD86 surface expression induction” value stood at 102 ± 96.
On to `CC[C@@]1(O)C(=O)OCc2c1cc1n(c2=O)Cc2c-1nc1ccccc1c2/C=N/OC(C)(C)C` [Gimatecan] (10 µM), for which the “CD86 surface expression induction” value is 25.6 ± 10.
Take `CNc1ccc(O)cc1` [4-(Methylamino)phenol Sulfate] (10 µM): the “CD86 surface expression induction” value was 37.1 ± 4.6.
Turning to `CCCCCCCCCCC=CC1CC(=O)OC1=O` (stereo not given) [3-(Dodecenyl)dihydro-2,5-furandione] (200 µM), the “CD86 surface expression induction” value was -8.58 ± 3.
For `O=C(NS(=O)(=O)/C=C/c1ccccc1)c1ccc(F)cc1Cl` (200 µM), the “CD86 surface expression induction” value was -3.08 ± 4.4.
Take `O=C(Nc1ccccc1)c1cc([N+](=O)[O-])ccc1Cl` [2-Chloro-5-nitro-N-phenylbenzamide] (200 µM): the “CD86 surface expression induction” value amounted to 31.1 ± 7.1.
Then `O=C(O)c1cn(C2CC2)c2cc(N3CCNCC3)c(F)cc2c1=O` [Ciprofloxacin] (100 µM), with -5.55 ± 6.9; and `Clc1ccccc1-c1nc(-c2ccncc2)no1` [Pifexole] (100 µM), with 3.84 ± 13.
On to `Nc1ccccc1N` [1,2-Phenylenediamine*] (200 µM), for which the “CD86 surface expression induction” value came to 88.8 ± 49.
Turning to `O=C(O)Cn1c(C(=O)Nc2nc(-c3ccccc3Cl)cs2)cc2ccccc21` [Lintitript] (100 µM), the “CD86 surface expression induction” value was -2.3 ± 0.27.
For the molecule `CCCCCCCCCCCC(=O)NCCCN(C)C` [N-[3-(Dimethylamino)propyl]dodecanamide] (200 µM), the “CD86 surface expression induction” value came out at 43.4 ± 63.
On to `C[n+]1cc2c3c(ccc2c2ccc4cc5c(cc4c21)OCO5)OCO3` [Sanguinarine] (10 µM), for which the “CD86 surface expression induction” value came out at 73.1 ± 11.
Then `O=C(OCc1ccccc1)c1ccc(O)cc1` [Benzylparaben] (100 µM), with 3 ± 13.
